AmpC inh no detg = inhibitors of E. coli AmpC beta-lactamase without detergent. AmpC nitrocefin hydrolysis, absorbance 480 nm, 0.0001% Triton. AID 485341. Potency, µM (series often up to 57.1 µM), without a hit: top-dose activity change, negative = inhibition, most hits filed as inhibitors. 0.52% of 330,000 active;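 note: plate controls were no compound for no effect and no enzyme for full effect; nearly all actives have a fitted effect of over 20% in size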
Target sequence (P00811 whole entry, looked up): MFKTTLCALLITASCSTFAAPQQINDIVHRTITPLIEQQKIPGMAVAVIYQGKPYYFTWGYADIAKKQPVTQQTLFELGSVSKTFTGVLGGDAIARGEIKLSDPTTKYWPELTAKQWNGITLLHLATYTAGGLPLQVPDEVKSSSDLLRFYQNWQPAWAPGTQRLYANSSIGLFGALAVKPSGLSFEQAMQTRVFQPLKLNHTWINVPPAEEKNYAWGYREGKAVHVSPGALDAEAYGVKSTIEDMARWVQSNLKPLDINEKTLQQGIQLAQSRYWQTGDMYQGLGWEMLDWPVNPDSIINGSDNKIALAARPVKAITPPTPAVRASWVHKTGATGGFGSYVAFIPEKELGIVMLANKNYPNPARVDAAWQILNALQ
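AmpC (5.3 nM in the dispensed reagent) in 20 mM phosphate pH 7.0 with 0.01% (detergent screen) or 0.0001% Triton X-100 was preincubated with compounds for 15 min at room temperature. Nitrocefin was then added from an 800 uM solution, and hydrolysis was followed at 480 nm.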
Sm TGR block = S. mansoni TGR enzyme inhibition | purified TGR, DTNB reduction, TNB absorbance 405 nm | AID 485364 | 3% of 360,000 active | Q962Y6 | Potency, µM (doses to about 114 µM), for inactives: at the highest dose activity change, negative = inhibition, actives largely listed as inhibitors; note: nearly all actives have a fitted effect of over 60% in size
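Kinetic colorimetric format: TGR-catalysed, NADPH-driven DTNB reduction monitored via TNB absorbance. Enzyme dispensed at 20 nM; compound exposure 15 min at room temperature before reaction start.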
FMDV antiviral = foot and mouth disease virus antiviral activity; FMDV antiviral cell-based qHTS; Potency, µM (doses to about 57.9 µM), for the others: at the top dose activity change, negative = inhibition, usual class: inhibitors; 1.2% of 410,000 active; AID 1159524; calls by dose curve; tested in HEK293T cells; note: read-out not given here; nearly all actives have a fitted effect of over 45% in size
AmpC inh detg = AmpC beta-lactamase inhibition with detergent present; AID 485294; AmpC hydrolysis of nitrocefin, absorbance 480 nm, 0.01% Triton; P00811; 0.041% of 370,000 active; Potency, µM (top dose mostly 114 µM), for inactives: top-dose activity change, negative = inhibition, hits mostly inhibitors;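 note: 0% = no-compound wells and -100% = no-enzyme wells; nearly all actives have a fitted effect of over 25% in size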
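AmpC (5.3 nM in the dispensed reagent) in 20 mM phosphate pH 7.0 with 0.01% (detergent screen) or 0.0001% Triton X-100 was preincubated with compounds for 15 min at room temperature. Nitrocefin was then added from an 800 uM solution, and hydrolysis was followed at 480 nm.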
AMA1-RON2 inh = inhibitors of Plasmodium falciparum AMA1-RON2 interaction | AlphaScreen AMA1-biotinylated RON2 peptide binding | 0.2% of 360,000 active | Potency, µM (highest dose often 58.2 µM), for inactives: top-dose activity change, negative = inhibition, usual class: inhibitors;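 note: 0% = vehicle wells and -100% = peptide control; nearly all actives have a fitted effect of over 45% in size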
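AMA1 (3D7) with his tag at 25 nM final met compounds first, then biotinylated RON2 peptide at 25 nM; detection used donor plus acceptor beads, 10 µg/mL apiece, read by AlphaScreen after 30 min at room temperature.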
* = called active by the depositor; ? = inconclusive; / = no result shown. Sampled rows, rich in hits. Any-hit rate of the full collection: about 4.1%. Unless noted, calls come from the whole dose curve; as a rule, active = well fitted curve in the direction sought with a large enough effect; inconclusive = small, poorly fitted or top-dose-only effect, or another doubt; inactive = no such curve, though single readings can be large; an effect the other way counts as inactive or inconclusive. Unless noted, % is set by controls: 0 for no effect and ±100 for the full control effect; potency is the fitted concentration of half-maximal effect.

SMILES	AmpC inh no detg	Sm TGR block	FMDV antiviral	AmpC inh detg	AMA1-RON2 inh
CC(=O)Nc1ccc(NC(=O)c2ncoc2-c2ccco2)cc1	/	-5%	0%	-11%	/
CC(C)(C)c1ccc(C(=O)Nc2ccc(C(=O)OCc3cc(=O)n4ccsc4n3)cc2)cc1	/	-4%	14µM*	7%	/
O=C(O)CCc1ccc(-c2cccs2)n1NC(=O)c1ccc(O)cc1	-44%	-36%	14%	-10%	4%
O=C(c1cnccn1)N1CCC2(CC1)CN(c1ncccn1)C2	/	/	-9%	/	/
O=C(COc1cccc(NC(=O)c2cccc([N+](=O)[O-])c2)c1)c1ccc(Br)cc1	-38%	5%	20µM*	4%	-15%
CCCCCCNC(=O)N[C@@H](Cc1ccc(O)cc1)C(=O)NCCC[C@H]1CN2C(=NC[C@H]2C)N1CC1CCC1	96%	?	72%	1%	-3%
Cc1cc(NS(=O)(=O)c2ccc(NC(=S)NC(=O)c3ccc(Br)cc3)cc2)no1	-36%	50µM*	15%	3%	47%
O=C(Nc1cccnc1)c1ccc(-c2ccc(Cl)cc2)o1	-22%	32µM*	7%	3%	-2%
O=C(NCCCN1CCCC1=O)c1ccc2c(c1)NC(=O)c1ccccc1S2	-4%	6%	-20%	?	-1%
COc1ccc(/C=N/c2oc(C)c(C)c2C#N)c(OC)c1	-11%	50µM*	6%	7%	14%
COc1cc(OC)c(NC2=C(c3ccc(C(F)(F)F)cc3)C(=O)c3ccccc32)cc1Cl	/	-4%	?	6%	/
Cc1csc(=O)n1CCC(=O)OCC(=O)NNC(=O)c1ccc(Cl)cc1	-18%	35µM*	-12%	-5%	23%
COc1cccc(CNC(=O)CN2C(=O)CSc3c2c(C)nn3-c2ccccc2)c1OC	/	-2%	0%	18%	/
CCC(=NCCN1CCOCC1)c1c(O)n(-c2ccccc2C)c(=O)[nH]c1=O	-12%	28µM*	13%	-8%	79%
Cc1ccc(C(=O)Nc2cccc3[nH]c(C(F)(F)F)nc23)cc1	-19%	0%	-23%	-1%	7%
O=C(O)c1cc(-c2ccco2)[nH]n1	-22%	50µM*	4%	-1%	22%
CCOC(=O)N1CCN(c2cc(N(C)CCO)c([N+](=O)[O-])c3nonc23)CC1	-17%	35µM*	-10%	6%	-3%
NS(=O)(=O)c1ccc(N=Nc2ccc(O)c3ncccc23)cc1	?	56µM*	-16%	-6%	-86%
Cc1ccc(CNC(=O)CSc2nc(=O)n(Cc3ccco3)c3c2CCC3)cc1	/	40µM*	13%	3%	/
O=C(/C=C/c1ccccn1)NCC1Cc2cccc(-c3ncccn3)c2O1 (stereo not given)	/	/	-13%	/	/
COC1C(OC(=O)c2ccc(C)[nH]2)C(O)C(Oc2ccc3c(O)c(NC(=O)c4ccc(O)c(CC=C(C)C)c4)c(=O)oc3c2Cl)OC1(C)C (stereo not given)	-30%	2%	40µM*	-11%	-19%
CN(C)c1ccc(C=C2C=CC=C2)cc1	/	/	42%	/	22µM*
O=C(NCCCN1CCN(c2ccc(F)cc2)CC1)c1ccc2nc(Cc3ccccc3)oc2c1	/	-1%	11µM*	-8%	/
CN(C)C(=O)CN(c1ccc(F)c(Cl)c1)S(C)(=O)=O	-4%	?	/	-2%	4%
Cc1ccc(C)c(N2CCN(C(=O)c3ccc4nc(-c5ccco5)c(-c5ccco5)nc4c3)CC2)c1	21%	6.3µM*	-19%	-15%	2%
SMILES	AmpC inh no detg	Sm TGR block	FMDV antiviral	AmpC inh detg	AMA1-RON2 inh
O=C(Nc1ccc(Cl)c(-c2nc3ccccc3o2)c1)c1ccc(-c2cccc([N+](=O)[O-])c2)o1	/	-11%	-10%	25%	/
COc1ccccc1CNC(=O)CCn1c(=O)c2cccn2c2cccnc21	/	-9%	14%	1%	/
Cc1ccc(-n2cc(CNCCN3CCOC3=O)c(-c3cccc(C)c3)n2)cc1	-8%	22µM*	19%	3%	-1%
CC(=O)OCC1=C(C(=O)O)N2C(=O)C(NC(=O)CSc3ccncc3)[C@@H]2SC1 (stereo not given in full)	/	/	-12%	/	/
O=C(O)c1ccccc1Nc1ccc([N+](=O)[O-])cc1	-10%	0%	46%	1%	-22%
COC(=O)Cc1ccc(NC(=O)c2ccc(C(C)(C)C)cc2)cc1	-6%	9%	10µM*	0%	22%
Cc1ncc2c(c1CNC(=O)/C=C/c1cccs1)CCN(C(=O)c1ccc3c(c1)OCCO3)C2	/	/	6%	/	/
CN(C)c1nc2cc(Cl)ccc2cc1CN(Cc1ccc2c(c1)OCO2)C(=O)c1ccoc1	/	/	6%	/	/
COc1ccc(NC(=O)CN2C(=O)CC(c3ccco3)Sc3ccccc32)cc1OC (stereo not given)	/	-5%	-27%	21%	/
CC(=O)OCC1=C(C(=O)O)N2C(=O)C(NC(=O)CC(C)c3ccccc3)C2SC1 (stereo not given)	-37%	28µM*	-12%	-6%	11%
CCN(CC)C(=O)Cn1cc(SCC(=O)NCc2ccco2)c2ccccc21	1%	-25%	-3%	-2%	-5%
Cc1ccc(Cn2ccnc2SCC(=O)NCc2ccccc2)cc1	/	0%	8%	-1%	/
CC1CCCN(c2ncnc3c2cnn3-c2ccc(Cl)cc2)C1 (stereo not given)	-9%	12%	25µM*	11%	-1%
CN1CCN(C(c2ccccn2)c2cc(Cl)c3cccnc3c2O)CC1 (stereo not given)	26%	1.3µM*	-26%	-1%	-75%
O=S(=O)(c1ccccc1)N1CCN(c2cc(-c3ccccc3)nc3ncnn23)CC1	-22%	-4%	?	3%	5%
CC(S(=O)(=O)c1ccccc1)S(=O)(=O)c1ccccc1	/	/	11%	/	-14%
COCCN1C(=S)N[C@@H](c2ccccc2)C(C(=O)OC)=C1C	54%	32µM*	/	?	/
CCN(C(=O)Cn1c(C(=O)OC)cc2sccc21)c1cccc(C)c1	/	-3%	-16%	19%	/
CSc1ccccc1NC(=S)Nc1ccc(S(N)(=O)=O)cc1	-16%	22µM*	-6%	0%	4%
CCN(CC)c1ccc(/C=N/NC(=S)NC)c(O)c1	-57%	-9%	47%	?	17%
CC(C)Oc1ccc(CNC(=O)C2CCCN(S(=O)(=O)c3ccc4c(ccn4C)c3)C2)cc1 (stereo not given)	/	1%	0%	18%	/

Screens as filed in PubChem BioAssay.
